# Reference: PubChem BioAssay (EPA / NIEHS)
# Calls of active or inactive are those of the source. How the source made its calls: active means hit-call score of the fitted dose curve at least 0.9, where 1 is the maximum; inactive means score below 0.9.
# How the values were obtained:
# Settings in all cases: mRNA level, 48 h; actives raise or lower the signal
# [1] = read-out: Cytochrome P450 (CYP24A1), CYP24A1 (gene 1591); assay: LTEA_HepaRG_CYP24A1: Life Technologies and Expression Analysis (LTEA) Assay for Cytochrome P450 (CYP24A1) using HepaRG (AID 2283478)
# Method in brief: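 Gene expression of CYP24A1 by TaqMan qRT-PCR in HepaRG after 48 h treatment, highest concentration 100 uM; activity fitted in both directions relative to DMSO vehicle.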
# [2] = read-out: Cytochrome P450 (CYP1A2), CYP1A2 (gene 1544); assay: LTEA_HepaRG_CYP1A2: Life Technologies and Expression Analysis (LTEA) Assay for Cytochrome P450 (CYP1A2) using HepaRG (AID 2283479)
# Method in brief: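 In duplicate wells, HepaRG cultures maintained in 0.5% DMSO were treated 48 h across an 8-point, half-log series topping at 100 uM; phenobarbital (1 mM) served as induction control. Expression was read by qRT-PCR.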
# [3] = read-out: cysteine-aspartic acid protease (CASP8), CASP8 (gene 841); assay: LTEA_HepaRG_CASP8: Life Technologies and Expression Analysis (LTEA) Assay for cysteine-aspartic acid protease (CASP8) using HepaRG (AID 2283480)
# Method in brief: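 HepaRG, 48 h exposure, duplicate wells; 8 conc, half-log from 100 uM, 0.5% DMSO. Serum-free induction medium. CASP8 mRNA by TaqMan qRT-PCR, norm. ACTB/GAPDH/POLR2A; gain/loss fitted vs DMSO.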
# CYP2C8 (gene 1558) = assay: LTEA_HepaRG_CYP2C8: Life Technologies and Expression Analysis (LTEA) Assay for CYP2C8 using HepaRG (AID 2283483)
# Method in brief: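 CYP2C8 mRNA induction or loss, by qRT-PCR normalized to ACTB/GAPDH/POLR2A, is read in HepaRG cells after 48 h treatment. Concentrations run from 100 uM down in half-log dilutions, with 0.5% DMSO as vehicle and baseline.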
# CYP2E1 (gene 1571) = assay: LTEA_HepaRG_CYP2E1: Life Technologies and Expression Analysis (LTEA) Assay for CYP2E1 using HepaRG (AID 2283485)
# Method in brief: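 Differentiated HepaRG cells were treated in duplicate for 48 h with chemicals in 0.5% DMSO, from 100 uM downward in half-log dilutions. RNA was then analysed by qRT-PCR for CYP2E1 induction or loss.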
# CYP4A11 (gene 1579) = assay: LTEA_HepaRG_CYP4A11: Life Technologies and Expression Analysis (LTEA) Assay for CYP4A11 using HepaRG (AID 2283486)
# Method in brief: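 Human hepatic HepaRG cultures receive duplicate 48 h exposures across a concentration-response series topping at 100 uM. Expression changes in CYP4A11 are measured by qRT-PCR relative to DMSO controls.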
# [4] = read-out: Cytochrome P450 3A4 (Homo sapiens) (UniProt P08684); assay: LTEA_HepaRG_CYP3A4: Life Technologies and Expression Analysis (LTEA) Assay for CYP3A4 using HepaRG (AID 2283487)
# Method in brief: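 Differentiated HepaRG cells in serum-free induction medium exposed in duplicate for 48 h to 8 half-log concentrations up to 100 uM in 0.5% DMSO. CYP3A4 mRNA measured by qRT-PCR normalized to ACTB, GAPDH and POLR2A; bidirectional fit versus DMSO.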
# [5] = read-out: DNA damage-inducible transcript 3 (DDIT3), DDIT3 (gene 1649); assay: LTEA_HepaRG_DDIT3: Life Technologies and Expression Analysis (LTEA) Assay for DNA damage-inducible transcript 3 (DDIT3) using HepaRG (AID 2283488)
# Method in brief: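 Changes in DDIT3 transcript, in either direction relative to 0.5% DMSO vehicle, were quantified by TaqMan qRT-PCR after 48 h chemical exposure of HepaRG cells at 8 concentrations, maximum 100 uM.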
# [6] = read-out: Pro-epidermal growth factor (Homo sapiens) (UniProt P01133); assay: LTEA_HepaRG_EGF: Life Technologies and Expression Analysis (LTEA) Assay for Epidermal growth factor (EGF) using HepaRG (AID 2283489)
# Method in brief: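 Concentration-response mRNA assay: HepaRG cells dosed 48 h (max 100 uM, 0.5% DMSO), EGF measured by qRT-PCR and normalized to ACTB/GAPDH/POLR2A.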
# [7] = read-out: Early growth response protein 1 (EGR1) transcription factor, EGR1 (gene 1958); assay: LTEA_HepaRG_EGR1: Life Technologies and Expression Analysis (LTEA) Assay for Early growth response protein 1 (EGR1) transcription factor using HepaRG (AID 2283490)
# Method in brief: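 Read-out is EGR1 mRNA level by qRT-PCR, normalized to three housekeeping genes and analysed for gain or loss of signal against 0.5% DMSO. Source cells: human HepaRG, treated 48 h at up to 100 uM in half-log dilutions.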
# [8] = read-out: Ezrin (EZR), EZR (gene 7430); assay: LTEA_HepaRG_EZR: Life Technologies and Expression Analysis (LTEA) Assay for Ezrin (EZR) using HepaRG (AID 2283491)
# Method in brief: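 Differentiated human HepaRG cells, 48 h after plating, were exposed in serum-free induction medium for 48 hours to eight half-log concentrations up to 100 uM in 0.5% DMSO. EZR mRNA was measured by TaqMan qRT-PCR, normalized to ACTB, GAPDH and POLR2A, and fitted bidirectionally against DMSO.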
# [9] = read-out: Cytochrome P450 3A7 (Homo sapiens) (UniProt P24462); assay: LTEA_HepaRG_CYP3A7: Life Technologies and Expression Analysis (LTEA) Assay for CYP3A7 using HepaRG (AID 2283492)
# Method in brief: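 qRT-PCR of CYP3A7 in HepaRG lysates after 48 h treatment; concentration-response (8 points, max 100 uM) analysed bidirectionally relative to 0.5% DMSO controls.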
# CYP3A5 (gene 1577) = assay: LTEA_HepaRG_CYP3A5: Life Technologies and Expression Analysis (LTEA) Assay for CYP3A5 using HepaRG (AID 2283493)
# Method in brief: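 mRNA induction or loss of CYP3A5 assessed in HepaRG after 48 h dosing, 100 uM top concentration, duplicate wells; TaqMan qRT-PCR with ACTB, GAPDH, POLR2A normalization; 0.5% DMSO as negative control.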
# [10] = read-out: Fatty Acid-Binding Protein 1 (FABP1), FABP1 (gene 2168); assay: LTEA_HepaRG_FABP1: Life Technologies and Expression Analysis (LTEA) Assay for Fatty Acid-Binding Protein 1 (FABP1) using HepaRG (AID 2283494)
# Method in brief: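 HepaRG, 48 h post-plating switched to serum-free induction medium, then dosed 48 h (duplicate, 8 pts, ≤100 uM, 0.5% DMSO). RNA → Fluidigm TaqMan qRT-PCR, FABP1 normed to ACTB/GAPDH/POLR2A. Bidirectional curve fit vs DMSO.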
# [11] = read-out: Cytochrome P450 4A22 (Homo sapiens) (UniProt Q5TCH4); assay: LTEA_HepaRG_CYP4A22: Life Technologies and Expression Analysis (LTEA) Assay for Cytochrome P450 4A22 (CYP4A22) using HepaRG (AID 2283495)
# Method in brief: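 Concentration-response (8 points, max 100 uM, 0.5% DMSO) in human HepaRG liver cells after 48 h exposure. CYP4A22 mRNA by TaqMan qRT-PCR with housekeeping-gene normalization.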
# [12] = read-out: Cytochrome P450 7A1 (Homo sapiens) (UniProt P22680); assay: LTEA_HepaRG_CYP7A1: Life Technologies and Expression Analysis (LTEA) Assay for Cytochrome P450 7A1 (CYP7A1) using HepaRG (AID 2283496)
# Method in brief: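 Gene expression endpoint in human HepaRG liver cells treated for 48 h with test chemicals (up to 100 uM, 0.5% DMSO). Values come from bidirectional concentration-response fitting versus DMSO.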
# [13] = read-out: Cytochrome P450 2C19 (Homo sapiens) (UniProt P33261); assay: LTEA_HepaRG_CYP2C19: Life Technologies and Expression Analysis (LTEA) Assay for CYP2C19 using HepaRG (AID 2283482)
# Method in brief: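 Endpoint: CYP2C19 mRNA change, bidirectional fit vs 0.5% DMSO. Cells: HepaRG, 48 h exposure, eight-point series topping at 100 uM. Quantitation: qRT-PCR normalized to ACTB, GAPDH, POLR2A.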
# CYP2C9 (gene 1559) = assay: LTEA_HepaRG_CYP2C9: Life Technologies and Expression Analysis (LTEA) Assay for CYP2C9 using HepaRG (AID 2283484)
# Method in brief: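 Cells plated 48 h, switched to serum-free induction medium, then treated in duplicate for 48 h at eight concentrations (max 100 uM, 0.5% DMSO). RNA then analysed by qRT-PCR for CYP2C9; curves fitted in both directions relative to DMSO.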
# [14] = read-out: Glutathione S-Transferase (GSTA2), GSTA2 (gene 2939); assay: LTEA_HepaRG_GSTA2: Life Technologies and Expression Analysis (LTEA) Assay for Glutathione S-Transferase (GSTA2) using HepaRG (AID 2283497)
# Method in brief: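 HepaRG, 48 h dosing, 8-pt half-log CRC from 100 uM, 0.5% DMSO vehicle, n=2; RNA → Fluidigm TaqMan qRT-PCR; GSTA2 vs ACTB/GAPDH/POLR2A; gain/loss fit vs DMSO.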
# Chain of Cytochrome P450 3A7 (Homo sapiens) (P24462 whole entry, looked up): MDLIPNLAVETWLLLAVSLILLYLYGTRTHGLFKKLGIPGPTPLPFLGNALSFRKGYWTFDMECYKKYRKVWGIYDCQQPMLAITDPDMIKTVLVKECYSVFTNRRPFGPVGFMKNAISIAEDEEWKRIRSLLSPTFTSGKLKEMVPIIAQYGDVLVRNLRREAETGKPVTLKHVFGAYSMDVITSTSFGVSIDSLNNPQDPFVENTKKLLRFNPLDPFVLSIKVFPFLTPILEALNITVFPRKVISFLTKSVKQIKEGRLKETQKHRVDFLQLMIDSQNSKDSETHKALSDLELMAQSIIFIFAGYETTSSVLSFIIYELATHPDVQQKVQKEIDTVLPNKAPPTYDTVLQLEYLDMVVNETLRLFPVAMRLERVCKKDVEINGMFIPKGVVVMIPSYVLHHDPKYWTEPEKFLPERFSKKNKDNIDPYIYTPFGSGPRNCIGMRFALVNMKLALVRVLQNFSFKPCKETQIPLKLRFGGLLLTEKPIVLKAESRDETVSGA
# Chain of Cytochrome P450 3A4 (Homo sapiens) (P08684 whole entry, looked up): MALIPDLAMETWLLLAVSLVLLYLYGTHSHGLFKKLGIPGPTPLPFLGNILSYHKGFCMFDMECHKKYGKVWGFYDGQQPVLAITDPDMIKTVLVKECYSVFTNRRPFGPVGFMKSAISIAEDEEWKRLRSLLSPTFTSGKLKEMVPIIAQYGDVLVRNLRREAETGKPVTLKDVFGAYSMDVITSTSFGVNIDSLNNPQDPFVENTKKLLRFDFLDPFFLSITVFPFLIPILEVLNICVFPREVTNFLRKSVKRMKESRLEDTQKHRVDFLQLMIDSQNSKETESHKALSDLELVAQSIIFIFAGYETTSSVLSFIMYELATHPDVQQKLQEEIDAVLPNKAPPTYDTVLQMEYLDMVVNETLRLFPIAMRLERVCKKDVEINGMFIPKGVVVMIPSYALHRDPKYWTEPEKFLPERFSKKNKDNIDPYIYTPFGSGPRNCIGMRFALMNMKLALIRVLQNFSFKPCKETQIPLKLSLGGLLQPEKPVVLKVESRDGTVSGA
# Chain of Cytochrome P450 2C19 (Homo sapiens) (P33261 whole entry, looked up): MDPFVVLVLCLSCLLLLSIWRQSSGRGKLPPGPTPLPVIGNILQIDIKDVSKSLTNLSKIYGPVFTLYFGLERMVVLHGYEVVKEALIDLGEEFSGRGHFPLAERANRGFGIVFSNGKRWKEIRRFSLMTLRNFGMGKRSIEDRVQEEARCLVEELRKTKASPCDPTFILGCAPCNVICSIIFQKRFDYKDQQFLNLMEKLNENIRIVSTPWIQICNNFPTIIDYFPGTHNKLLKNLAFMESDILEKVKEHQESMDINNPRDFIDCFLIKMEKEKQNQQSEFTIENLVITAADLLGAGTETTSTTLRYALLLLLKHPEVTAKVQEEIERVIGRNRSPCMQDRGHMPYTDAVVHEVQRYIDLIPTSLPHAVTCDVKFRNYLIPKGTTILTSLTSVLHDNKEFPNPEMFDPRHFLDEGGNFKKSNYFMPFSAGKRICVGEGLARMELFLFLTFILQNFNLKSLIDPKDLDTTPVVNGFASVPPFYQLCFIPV
smiles,measurement,setting,value
CCCCCCC(=O)OCC,outcome,[1],inactive
same,AC50,[2],23 µM (active)
same,outcome,[3],inactive
same,outcome,CYP2C8 (gene 1558),inactive
same,outcome,CYP2E1 (gene 1571),inactive
same,outcome,CYP4A11 (gene 1579),inactive
same,outcome,[4],inactive
same,outcome,[5],inactive
same,outcome,[6],inactive
same,outcome,[7],inactive
same,outcome,[8],inactive
same,outcome,[9],inactive
same,outcome,CYP3A5 (gene 1577),inactive
same,outcome,[10],inactive
same,outcome,[11],inactive
same,outcome,[12],inactive
CN1CCCC1=O,outcome,[1],inactive
same,AC50,[2],31.5 µM (active)
same,outcome,[3],inactive
same,outcome,[13],inactive
same,outcome,CYP2E1 (gene 1571),inactive
same,outcome,CYP4A11 (gene 1579),inactive
same,outcome,[4],inactive
same,outcome,[5],inactive
same,outcome,[6],inactive
same,outcome,[7],inactive
same,outcome,[8],inactive
same,outcome,[9],inactive
same,outcome,CYP3A5 (gene 1577),inactive
same,outcome,[10],inactive
same,outcome,[11],inactive
same,outcome,[12],inactive
CCCCC(CC)COC(=O)CC(C(=O)OCC(CC)CCCC)S(=O)(=O)O (configuration not stated),outcome,[1],inactive
same,AC50,[2],15.8 µM (active)
same,AC50,[3],81.6 µM (active)
same,AC50,CYP2C8 (gene 1558),15.8 µM (active)
same,AC50,CYP2C9 (gene 1559),88.1 µM (active)
same,AC50,CYP2E1 (gene 1571),76.5 µM (active)
same,outcome,CYP4A11 (gene 1579),inactive
same,AC50,[5],71.9 µM (active)
same,outcome,[6],inactive
same,AC50,[7],85.5 µM (active)
same,outcome,[8],inactive
same,AC50,CYP3A5 (gene 1577),82.9 µM (active)
same,AC50,[10],91.6 µM (active)
same,outcome,[11],inactive
same,AC50,[12],92 µM (active)
same,AC50,[14],82.2 µM (active)
O=[N+]([O-])C(CO)(CO)CO,outcome,[1],inactive
same,AC50,[2],28.6 µM (active)
same,outcome,[3],inactive
same,outcome,CYP2C8 (gene 1558),inactive
same,outcome,CYP2E1 (gene 1571),inactive
same,outcome,CYP4A11 (gene 1579),inactive
same,outcome,[4],inactive
same,outcome,[5],inactive
same,outcome,[6],inactive
same,outcome,[7],inactive
same,outcome,[8],inactive
same,outcome,[9],inactive
same,outcome,CYP3A5 (gene 1577),inactive
same,outcome,[10],inactive
same,outcome,[11],inactive
same,outcome,[12],inactive
same,outcome,[14],inactive
CCOC(=O)CCC(=O)OCC,outcome,[1],inactive
same,outcome,[2],inactive
same,AC50,[3],87.3 µM (active)
same,outcome,CYP2C8 (gene 1558),inactive
same,outcome,CYP2E1 (gene 1571),inactive
same,outcome,CYP4A11 (gene 1579),inactive
same,outcome,[4],inactive
same,outcome,[5],inactive
same,outcome,[6],inactive
same,outcome,[7],inactive
same,outcome,[8],inactive
same,outcome,[9],inactive
same,outcome,CYP3A5 (gene 1577),inactive
same,outcome,[10],inactive
same,outcome,[11],inactive
same,outcome,[12],inactive
same,outcome,[14],inactive
O=c1c(O)c(-c2ccc(O)c(O)c2)oc2cc(O)cc(O)c12,outcome,[1],inactive
same,AC50,[2],0.806 µM (active)
same,outcome,[3],inactive
same,outcome,CYP2C8 (gene 1558),inactive
same,outcome,CYP2C9 (gene 1559),inactive
same,outcome,CYP2E1 (gene 1571),inactive
same,AC50,CYP4A11 (gene 1579),50 µM (active)
same,outcome,[4],inactive
same,outcome,[5],inactive
same,outcome,[6],inactive
same,outcome,[7],inactive
same,outcome,[8],inactive
same,outcome,CYP3A5 (gene 1577),inactive
same,outcome,[10],inactive
same,outcome,[11],inactive
same,outcome,[12],inactive
same,outcome,[14],inactive
CC1(C)NC(=O)NC1=O,outcome,[1],inactive
same,outcome,[2],inactive
same,outcome,[3],inactive
same,outcome,CYP2C8 (gene 1558),inactive
same,outcome,CYP2C9 (gene 1559),inactive
same,outcome,CYP2E1 (gene 1571),inactive
same,outcome,CYP4A11 (gene 1579),inactive
same,outcome,[4],inactive
same,outcome,[5],inactive
same,outcome,[6],inactive
same,outcome,[7],inactive
same,outcome,[8],inactive
same,outcome,[9],inactive
same,outcome,CYP3A5 (gene 1577),inactive
same,outcome,[10],inactive
same,outcome,[11],inactive
same,outcome,[12],inactive
same,outcome,[14],inactive
